In PubChem BioAssay AID1240 (Sanford-Burnham Center for Chemical Genomics, 2008):
About 800 (1.6%) of roughly 50,000 compounds showed an effect of 50% or more. This excerpt belongs to a sample that is enriched for strong results.

Each compound was assayed against Bcl-2-like protein 10 (Homo sapiens) (UniProt Q9HD36) (assay: Phenotype converters, Bcl-B/TR3 peptide binding displacement, primary biochemical FP (AID 1240;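 further: 0% = Bcl-B with tracer peptide and DMSO and 100% = tracer peptide lacking Bcl-B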)). Conditions: GST-Bcl-B / FITC-TR3 peptide fluorescence polarization; stronger effect = higher value; compound at 3.75 mg/L.
Bcl-2-like protein 10 (Homo sapiens), sequence (Q9HD36 whole entry, looked up): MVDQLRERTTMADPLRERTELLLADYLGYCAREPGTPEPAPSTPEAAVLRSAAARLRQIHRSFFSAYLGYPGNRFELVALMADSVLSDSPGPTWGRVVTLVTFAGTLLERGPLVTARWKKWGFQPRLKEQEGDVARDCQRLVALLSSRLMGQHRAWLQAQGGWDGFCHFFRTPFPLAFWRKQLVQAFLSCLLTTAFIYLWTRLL
Work on `CCCCOc1cc2oc(=O)c(CC)c(C)c2cc1CC` yielded a displacement of 0.2%. In the case of `CCOc1cc(OCC)cc(C(=O)Nc2ccc(-c3nc4ccc(C)cc4o3)cc2)c1`, the displacement is reported as -16.6%. `O=C(Nc1ccccc1)C1C2/C=C\CCCCC21` (stereo not drawn) gave a displacement of -10.2%. Compound `Fc1ccc(-c2ccc(/C=N/n3cnnc3)o2)cc1` has a displacement of 7.8%. In the case of `O=C(Nc1ccc(I)cc1Cl)c1cccc(Cl)c1Cl`, the displacement is reported as 11.2%. `CCOc1ccc(N2C(=O)C3CC=CCC3C2=O)cc1` (stereo not drawn) gave a displacement of 14.7%. `COc1ccc(C(=O)N2CCN(Cc3cccc4ccccc34)CC2)cc1OC` showed a displacement of -5.2%. `COc1ccc(/C=C/C=C2\NC(=S)NC2=O)cc1` gave a displacement of 128%. Compound `O=C(/C=C/c1ccc(-c2ccc(Cl)cc2Cl)o1)Nc1ccc(N2CCOCC2)cc1` has a displacement of 83%. Work on `Cc1cc(C(=O)Nc2cccc(C)c2C)ccc1[N+](=O)[O-]` yielded a displacement of 15.9%. With `CCOC(=O)c1ccc(N/C=C/C(=O)c2cccs2)cc1` the displacement was 14.1%. `COc1ccc(S(=O)(=O)N(CC(=O)N[C@@H]2CCCC[C@H]2O)c2ccc(C)cc2)cc1OC` gave a displacement of 0.1%. Compound `CC1(O)c2ccccc2C(=O)N1Cc1ccccc1` (stereo not drawn) has a displacement of 12.6%. `CCc1cccc(C)c1NC1C=CS(=O)(=O)C1` (stereo not drawn) gave a displacement of 52.3%. `O=C(Nc1cccc(C(F)(F)F)c1)c1nn2c(c1Br)NC(c1cccs1)CC2C(F)(F)F` (stereo not drawn) gave a displacement of 4.5%. In the case of `CCc1ccccc1NC1=C(Cl)C(=O)N(c2ccc(C)cc2C)C1=O`, the displacement is reported as 16.8%. For `COc1ccccc1OCCCN1CCOCC1`, the displacement was -1.3%. `Cc1cc(/C=N/O)c(C)n1-c1ccc(F)cc1` gave a displacement of 12.6%. `COc1ccc(N2C(=O)NC(=O)/C(=C/c3ccc(-c4ccc([N+](=O)[O-])cc4C)o3)C2=O)cc1` was tested, and the displacement was 13.6%. In the case of `COc1ccc(-c2cc(=O)oc3cc(OC(C)=O)ccc23)cc1`, the displacement is reported as -5.1%. Work on `COc1ccc(N(Cc2ccc(C(=O)NC3CCCC3)cc2)S(=O)(=O)c2ccccc2)cc1` yielded a displacement of -14.5%. Work on `CSc1ccc(S(=O)(=O)NCc2ccccc2C)cc1` yielded a displacement of 16.3%. Compound `COc1ccc(C(=O)Nc2ccccc2C(=O)NCCCn2ccnc2)cc1` has a displacement of 11.9%. In the case of `O=C1/C(=C\c2ccc3c(c2)OCO3)SC(=S)N1C1CCS(=O)(=O)C1` (stereo not drawn), the displacement is reported as 106%. With `CCOC(=O)c1c(NC(=O)c2cc(OCC)c(OCC)c(OCC)c2)sc(C)c1C` the displacement was -6.2%. Work on `CCOC(=O)C1=C(C)N=c2s/c(=C\c3cccc([N+](=O)[O-])c3)c(=O)n2C1c1ccccc1F` (stereo not drawn) yielded a displacement of 138%. Compound `COc1cc(NC(=O)CCCOc2ccc(Cl)cc2Cl)c(OC)cc1Cl` has a displacement of 0.2%. Work on `O=c1c2ccccc2nc(/C=C/c2ccc3c(c2)OCO3)n1-c1cccc2ccccc12` yielded a displacement of 78.1%. Work on `Cc1cc(C)cc(N2C(=O)NC(=O)/C(=C\c3cn(C)c4ccccc34)C2=O)c1` yielded a displacement of 144%. `O=c1/c(=C/c2cn(Cc3ccc(F)cc3)c3ccccc23)sc2nc3ccccc3n12` showed a displacement of 2.3%. With `O=C1c2ccccc2C(=O)C1(Nc1ccc(F)cc1)c1ccccc1` the displacement was 17.4%. `Cc1cccn2c(=O)c(C=O)c(N3CCC(C)CC3)nc12` showed a displacement of 17%. With `COc1ccc(C(=O)N2CCN(Cc3ccccc3C)CC2)cc1OC` the displacement was -1%. Compound `O=C1c2ccccc2C(=O)C1C1=CC(c2ccccc2)C(c2ccccc2)N=N1` (stereo not drawn) has a displacement of -10%. In the case of `COc1ccc(-c2cc(C(=O)OC(C)C)c3cc(Br)ccc3n2)cc1`, the displacement is reported as -3.9%. With `COC(=O)c1cc(-c2ccc(Br)cc2)nc2ccccc12` the displacement was 0%. `CCN(CC)c1ccc(/C=N/NS(C)(=O)=O)cc1` was tested, and the displacement was 7.3%. In the case of `Cc1nc2ccccc2n1C(=O)c1ccco1`, the displacement is reported as -3.1%. For `COc1cc(C(=O)Nc2ccc(Br)cc2C(=O)c2cc(OC)c(OC)c(OC)c2)cc(OC)c1OC`, the displacement was 22.3%. For `COc1ccc(Cl)cc1NC(=O)c1cccc(F)c1`, the displacement was -13.8%. Compound `CN(C)/C=C/C=C1C(=O)OC(C)(C)OC1=O` has a displacement of 0.3%. `O=C1NC(=O)N(c2ccccc2)C(=O)/C1=C\c1cccn1-c1cccc([N+](=O)[O-])c1` showed a displacement of -2.6%. Work on `O=C(Nc1ccccc1)C1C2C3CCC(C3)C12` (stereo not drawn) yielded a displacement of 4%. `CCCCOC(=O)c1sc2nc(N)c(C#N)c(-c3ccc(OC)c(OC)c3)c2c1N` showed a displacement of 167%. `O=C(CCCN1C(=O)/C(=C/c2ccccc2)SC1=S)Nc1nccs1` gave a displacement of 11.2%. Compound `O=C(/C=C/c1ccccc1)Nc1nc2ccc(Br)cc2s1` has a displacement of 15%. `O=C(c1cccc(F)c1)N1CCN(c2ccccc2)CC1` was tested, and the displacement was -5.4%. Compound `Cc1ccc(N2C(=O)NC(=O)/C(=C\c3ccsc3)C2=O)cc1` has a displacement of 66.1%. In the case of `O=C(c1ccccc1)c1ccc(N=Cc2ccc([N+](=O)[O-])s2)cc1`, the displacement is reported as 8.8%. Compound `CCOc1ccc(Br)cc1C=Nc1c(C)n(C)n(-c2ccccc2)c1=O` has a displacement of -1.8%. For `COC(=O)C1=CN(Cc2ccc(OC)cc2)C=C(C(=O)OC)C1c1cccs1`, the displacement was 2.9%. `Fc1cccc(-c2nnc3ccc(C(F)(F)F)cn23)c1` gave a displacement of -17%. `CN(C)/C=C1\C(=O)N/C(=C/c2ccc(Br)cc2)C1=O` showed a displacement of 7.9%. Compound `O=C(c1ccccc1)N1CCN(CCCc2ccccc2)CC1` has a displacement of -9.4%. With `COc1cccc2cc(-c3nc(-c4ccc(Cl)cc4Cl)cs3)c(=O)oc12` the displacement was -11.5%. `COC(=O)C1=C(C(=O)OC)SC(=C2C(=S)C(C)(C)N(C(=O)c3cccc(C)c3)c3cc(OC)ccc32)S1` was tested, and the displacement was -7.2%. For `Cc1ccc(N2C(=O)C(Cl)=C(Nc3ccccc3F)C2=O)c(C)c1`, the displacement was 71.5%. In the case of `COc1ccc(OC)c(NC(=O)CN(c2cc(Cl)cc(Cl)c2)S(C)(=O)=O)c1`, the displacement is reported as -2.6%. In the case of `Cc1cc(C)c2nc3s/c(=C\c4ccc([N+](=O)[O-])cc4)c(=O)n3c2c1`, the displacement is reported as -6.3%. `Cn1nnnc1SCC(=O)Nc1ccccc1` showed a displacement of 4.1%. `COc1cc(C=C2C(=O)NC(=O)NC2=O)ccc1OCCSc1ccc(C)cc1` gave a displacement of 64.1%. `COc1ccc2c(c1)C1C=CCC1C(c1ccc([N+](=O)[O-])cc1)N2` (stereo not drawn) was tested, and the displacement was -0.8%. `COC(=O)c1cc(C(=O)Nc2ccccn2)cc([N+](=O)[O-])c1` was tested, and the displacement was -1.3%. `O=C(/C=C/c1ccco1)Nc1nc2ccc(Br)cc2s1` showed a displacement of 59.2%. Work on `Cc1ccc2c(c1)C1C=CCC1C(c1ccccc1[N+](=O)[O-])N2` (stereo not drawn) yielded a displacement of 6.9%. Compound `COc1ccc(NC(=O)c2cnccn2)cc1` has a displacement of 105%. Compound `COc1ccc(N(CC(=O)Nc2ccccc2C)S(C)(=O)=O)cc1Cl` has a displacement of -10.4%. `CCOc1ccc2nc(NC(=O)C(c3ccccc3)c3ccccc3)sc2c1` showed a displacement of 66.7%. `Cc1ccc(N2C(=O)c3ccc(C(=O)Nc4cccc(C)c4C)cc3C2=O)c(C)c1` was tested, and the displacement was 6.6%. In the case of `COc1ccc(NC(=O)c2c(NC(=O)c3ccccc3)sc3c2CCCC3)cc1`, the displacement is reported as 5.7%. `CCOc1ccccc1C1Nc2ccccc2NC2=C1C(=O)CC(c1ccc(OC)c(OC)c1)C2` (stereo not drawn) showed a displacement of 11.3%. `COc1ccc(N2C(=O)NC(=O)/C(=C/c3ccc(OCc4ccccc4F)cc3)C2=O)cc1` gave a displacement of 63.1%. Work on `Cc1ccc(-c2csc(NC(=O)C3C4CCC(C4)C3C(=O)O)n2)c(C)c1` (stereo not drawn) yielded a displacement of -0.1%. `CCCC1=NN2C(=N)/C(=C/c3ccc(-c4ccc(F)cc4)o3)C(=O)N=C2S1` was tested, and the displacement was 135%. `COC(=O)C(NS(=O)(=O)c1ccccc1)C(C)C` (stereo not drawn) gave a displacement of -12%. For `Cc1ccccc1OCCOc1cccc(/C=C2/SC(=S)N(C)C2=O)c1`, the displacement was 1.2%. For `COc1cc(C=C2C(=O)N(C)C(=O)N(C)C2=O)ccc1OCCOc1ccc([N+](=O)[O-])cc1`, the displacement was 26.1%. In the case of `COc1ccc(Br)cc1/C=C/C(=O)Nc1ccc(-c2nc3ncccc3o2)cc1`, the displacement is reported as -4.5%. Compound `CC(=O)n1cc(/C=C2\N=C(c3ccc(C(C)(C)C)cc3)OC2=O)c2ccccc21` has a displacement of 72.1%. Compound `CC(C)(C)/C(O)=C/c1nc2cc([N+](=O)[O-])ccc2[nH]c1=O` has a displacement of 0.3%. With `N/C(Cc1cccc2ccccc12)=N\OC(=O)c1cccs1` the displacement was 98.4%. Work on `COC1C(C)=CC(=O)N1Cc1ccccc1` (stereo not drawn) yielded a displacement of 4.4%. Compound `O=C(CCN1C(=O)/C(=C/c2cccs2)SC1=S)Nc1cccc(F)c1` has a displacement of -21.4%. `CCCOc1ccc(N2C(=O)CC(NCCNc3ccc([N+](=O)[O-])cn3)C2=O)cc1` (stereo not drawn) gave a displacement of -1.7%. In the case of `Nc1cc(-c2ccc(Br)cc2)nn1Cc1ccc(Cl)cc1`, the displacement is reported as -1.3%. With `CN1C(=O)C(=Cc2cn(CC(=O)Nc3ccccc3)c3ccccc23)C(=O)N(C)C1=O` the displacement was -6.8%. With `C=CCn1c(O)c(C2=c3cc(Cl)ccc3=NC2=O)sc1=S` the displacement was -14.2%. Work on `Cc1c(Cl)cccc1-c1ccc(/C=C/c2cc(C(F)(F)F)[nH]c(=O)n2)o1` yielded a displacement of -60.9%. With `Cc1cc(C=C2C(=O)NC(=S)NC2=O)c(-c2ccccc2)n1-c1ccccc1` the displacement was 162%. `COCCN1C(=O)/C(=C/c2ccc(O)c(OC)c2)SC1=S` gave a displacement of -4.4%. For `COc1ccc(-n2nnnc2C(=Cc2ccc(N(C)C)cc2)c2nnnn2-c2ccc(OC)cc2)cc1`, the displacement was 157%. Compound `CN1CCc2c(sc3c2C(=O)NC(c2ccc4ccccc4c2)N3)C1` (stereo not drawn) has a displacement of 83%. In the case of `O=C(/C=C/c1cccc([N+](=O)[O-])c1)Nc1ccc(-c2nc3ccccc3o2)cc1`, the displacement is reported as -5.2%. For `O/N=C/c1cn(-c2ccccc2)nc1-c1ccc(Cl)cc1`, the displacement was -3.8%. In the case of `Nc1ccc2nc(SCC(=O)Nc3cccc(C(F)(F)F)c3)sc2c1`, the displacement is reported as -3.3%. Compound `CCOc1ccc(/C=C2/C(=O)NC(=O)N(c3ccc(OC)cc3)C2=O)c(OCC)c1` has a displacement of -4%. In the case of `CC(C)CN1C(=O)/C(=C/c2ccccc2F)SC1=S`, the displacement is reported as 10.4%. For `Cc1ccc(C2C(C(=O)c3cccs3)=C(O)C(=O)N2c2nncs2)cc1` (stereo not drawn), the displacement was 121%.
